Where “and” joins values, the source holds several entries; their conditions need not be identical. Identical values can stand only once. Results filed as inconclusive are left out. Calls of active or inactive are those of the source.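 Rule for the calls, unless noted: active = compounds whose cell count with miR-34 switched on is under 0.7 times the count with it off; inactive = the rest.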

Test [1] is described as follows: stimulators of nuclear beta-catenin in C2C12, primary screen, imaging, WNT3A-conditioned medium, mouse C2C12, NPC library (AID 1117326; in the data active = nuclear beta-catenin stimulation mostly above about 4.2%, no sharp cut-off; inactive = mostly below about 10%). The settings on record: stronger effect = higher value.
Test [2] can be described thus: stimulators of insulin release from INS-1E, primary screen, cell-based, 5 mM glucose, NPC library (AID 1117329;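 active = compound raises insulin release from rat beta cells at 5 mM glucose, no numeric limit stated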). As to conditions: rat INS-1E insulin secretion, at 10 µM, stronger effect = higher value.
A short description of test [3]: growth inhibition of GSK3B-pretreated HCT116 cells – cell-based, CellTiter-Glo, 0.2 to 20 µM (AID 1117336;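 active = compounds lowering colon cancer cell viability after pretreatment blocking the GSK3B kinase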). The settings on record: HCT116 viability after GSK3B inhibitor, at 20 µM, stronger effect = higher value.
A short description of test [4]: inhibition of endothelial tube formation, primary screen, imaging, VEGF stimulated, CD31 staining, tube area, NPC library (AID 1117340;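 active = compound that reduces growth-factor-driven endothelial tube area in a mixed cell culture, no cutoff stated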). The settings on record: VEGF-stimulated ADSC/ECFC co-culture, at 10 µM, stronger effect = higher value.
Test [5] in a line: glucagon-like peptide 1 release enhancers, primary assay, NCI-H716 cell line, NPC library (AID 1117341;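 active = compound raises GLP1 secretion from the human gut endocrine cells, with no numeric limit stated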). The settings on record: NCI-H716 cells, at 10 µM, stronger effect = higher value.
Test [6] in a line: HCT116 colon cancer cell growth inhibition, primary screen, CellTiter-Glo luminescence, NPC library (AID 1117342;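 active = compounds that lower survival of HCT116 colon cancer cells in the luminescence readout, no numeric limit stated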). As to conditions: at 20 µM (top of the series).
Test [7] in a line: CellTiter-Glo luminescent readout of SW480 viability loss, NPC library primary (AID 1117343;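 active = compounds that lower viability of the colon cancer cells in the luminescence readout, with no numeric limit stated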). The settings on record: CellTiter-Glo luminescence; at 20 µM (top of the series) unless noted.
Test [8] in a line: decreased DLD-1 cellular survival, CellTiter-Glo luminescent readout, NPC compound collection, primary HTS (AID 1117346;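 active = compounds that lower survival of DLD-1 colon cancer cells in the luminescence readout, no cutoff given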). The settings on record: DLD-1 viability, CellTiter-Glo luminescence; at 20 µM (top of the series). For orientation: Cellular ATP, detected with luciferase, serves as a proxy for viable cell number.
Test [9] concerns Aerobactin synthetase IucA (Klebsiella pneumoniae). Kind of test: IucA aerobactin synthetase inhibitors, biochemical, Tocris library, absorbance (AID 1345561; call rule not given here;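 note: 100% = enzyme without compound and 0% = no enzyme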). As to conditions: purified IucA enzyme assay, absorbance (OD) read-out; stronger effect = lower value;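 tested at 8 µM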.
A short description of test [10]: sensitizers of A549 cells to miR-34 induction, primary screen, imaging, A549 dox-inducible miR-34, nuclei and caspase counts (AID 1347080). As to conditions: A549 miR-34 inducible, Hoechst nuclei count, 48 h.
Test [11] can be described thus: survival rescue of mitochondrial mutant cells in low glucose, primary screen, MELAS cybrids, Rieske KO mouse fibroblasts, CellTiter-Glo (AID 1508586;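 active = mean z-score across replicates of 1.96 or higher in either the MELAS or the Rieske mutant cell line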;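 note: z relative to plate mean and SD of compound and empty wells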).
A short description of test [12]: viability rescue of complex I mutant cybrids, primary screen, cell-based, galactose medium, ATP luminescence (AID 1645843;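 active = z-score of at least 1.8 in each of two replicates, scored against plate mean and spread of sample wells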;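 note: positive z means more ATP and so rescue of galactose-driven cybrid death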). As to conditions: complex I mutant cybrid cells, 72 h, stronger effect = higher value.
A short description of test [13]: growth inhibition of DIPG glioma cells, dose response, cell-based, JHH-DIPG-1, MIPE4.0, CellTiter-Glo, qHTS (AID 1347062; cut-off not given, nearly all actives have AC50 up to about 27 µM). As to conditions: JHH-DIPG-1 viability, CellTiter-Glo ATP luminescence.
The nature of test [14]: SU-DIPG-VI glioma cell viability, MIPE4.0 library, CellTiter-Glo luminescence, qHTS (AID 1347066; cut-off not given, nearly all actives have AC50 up to about 30 µM;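 note: cells exposed to compound for 48 hours before readout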). As to conditions: CellTiter-Glo ATP luminescence.
Test [15] in a line: SU-DIPG-XXV glioma cell viability, MIPE5.0 library, qHTS (AID 1347068; cut-off not given, nearly all actives have IC50 up to about 30 µM).
Test [16] in a line: liver-stage malaria parasite growth inhibition, primary screen, cell-based, HepG2, luciferase luminescence, HepG2 viability (AID 624349; in the data active = parasite load remaining mostly below about 12%, no sharp cut-off; inactive = mostly above about 10%;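 note: 100% = mean of DMSO negative control wells on the same plate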). As to conditions: P. berghei liver stage in HepG2, luciferase luminescence, concentration not given here; parasite load remaining: stronger effect = lower value; viability: measured here: HepG2 viability without parasites.
Where [17] appears, read: stronger effect = lower value, cell number ratio, induced over uninduced.
Setting [18] is: measured here: relative caspase fold change +Dox/-Dox.
Setting [19] is: measured here: total cells with miR-34 induction, stronger effect = lower value.
Where [20] appears, read: measured here: total cells without miR-34 induction.
The mark [21] stands for this setting: MELAS cybrid survival, CellTiter-Glo 48 h, stronger effect = higher value.
The mark [22] stands for this setting: Rieske KO mouse fibroblast survival, CellTiter-Glo 72 h.

A word on the remaining activity: it is the signal under treatment as a percentage of the control signal. On to `O=C1c2ccccc2S(=O)(=O)N1CCCCN1CCN(c2ncccn2)CC1`, for which the nuclear beta-catenin stimulation in [1] (at 10 µM) is -1.2% (inactive); in test [1] (stimulation, at 2 µM), 1.3%. Further, in test [2], the insulin secretion stimulation is 3.3% (inactive). For the same molecule, in [3], the viability decrease is -7% (inactive). In test [4], the tube area decrease is 4.9% (inactive). Further, in [5], the GLP1 secretion stimulation was -1.9% (inactive). In addition, the inhibition of viability in test [6] is 7.2% (inactive). In addition, the viability decrease (inhibition) in test [7] is -2.4% (active); in [8], -2.8% (inactive). Further, the remaining activity in test [9] is 111% (inactive). Besides, the values for the fold change in test [10] (setting [17]) and in test [10] (setting [18]) were 0.855 (inactive) and 1.78, respectively. Further, the values for the cell count in test [10] (setting [19]) and in [10] (setting [20]) were 8330 and 9750, respectively. Besides, the z-score was -0.295 (inactive) in [11] (setting [21]), -0.0604 in [11] (setting [22]) and 0.135 (inactive) in [12].

Turning to `CC1(CN2CCC(n3c(=O)[nH]c4ccccc43)CC2)OCc2ccccc2-n2cccc21` (stereo not drawn), the nuclear beta-catenin stimulation in test [1] (at 10 µM) was 2.3% (inactive); in test [1] (stimulation, at 2 µM), 2%. In addition, the insulin secretion stimulation in test [2] is -3.4% (inactive). In test [3], the viability decrease was 78.6% (active). In test [4], the tube area decrease was 7.2% (inactive). Besides, the GLP1 secretion stimulation in test [5] was 3.3% (inactive). Further, the inhibition of viability in [6] was 113% (active). The viability decrease (inhibition) is 146% (active) in test [7] and 101% (active) in test [8]. For the same molecule, the remaining activity in test [9] was 97.5% (inactive). Besides, the call in test [13], in test [14] and in test [15] was inactive. Also, the fold change in test [10] (setting [17]) was 0.899 (inactive); in test [10] (setting [18]), 1.14. Besides, the cell count worked out at 6010 in [10] (setting [19]) and 6680 in test [10] (setting [20]). The z-score in [12] is -0.665 (inactive).

Usually viability stands for a per cent measure of how many cells are alive, often set against a control. As to `CC(C)C(=O)c1c(C(C)C)nn2ccccc12`, the parasite load remaining in test [16] is 83.4% (inactive). The molecule further returned a viability in test [16] of 97%. The nuclear beta-catenin stimulation in [1] (at 10 µM) was -0.8% (inactive); in [1] (stimulation, at 2 µM) it was 0.4%. The insulin secretion stimulation in test [2] is 24.5% (active). Also, the viability decrease in test [3] was 39.4% (inactive). The tube area decrease in test [4] is -13.6% (inactive). For the same molecule, the GLP1 secretion stimulation in [5] is 3.4% (inactive). Moreover, in test [6], the inhibition of viability is 31.8% (inactive). Also, the viability decrease (inhibition) in test [7] was 5% (inactive); in [8], 1.8% (inactive). Besides, the remaining activity in test [9] is 110% (inactive). The fold change in test [10] (setting [17]) was 1.02 (inactive) and 0.934 (inactive) and 0.944 (inactive); in test [10] (setting [18]) it was 0.854 and 0.782 and 0.951. For the same molecule, the cell count in test [10] (setting [19]) is 9930 and 7850 and 8420; in test [10] (setting [20]), 9700 and 8400 and 8930. The z-score in test [11] (setting [21]) is 1.07 (inactive) and 0.83 (inactive); in [11] (setting [22]) it was -0.15 and -1.19; in test [12], 0.105 (inactive) and -0.07 (inactive) and 0.255 (inactive).

As to `CCc1cc(Cl)c(OC)c(C(=O)NC[C@@H]2CCCN2CC)c1O`, the parasite load remaining in test [16] was 103% (inactive). In addition, in [16], the viability is 87.5%. For the same molecule, the nuclear beta-catenin stimulation is 4.5% (inactive) in test [1] (at 10 µM) and 1.7% in test [1] (stimulation, at 2 µM). In addition, the insulin secretion stimulation in [2] was 5.2% (inactive). Moreover, the viability decrease in test [3] is -86.7% (inactive). Also, the tube area decrease in test [4] was 2.8% (inactive). Besides, in test [5], the GLP1 secretion stimulation is 5.8% (inactive). Further, in test [6], the inhibition of viability is 51.9% (active). In addition, the viability decrease (inhibition) in test [7] was 58.3% (active); in test [8] it was 14.4% (inactive). For the same molecule, in test [9], the remaining activity is 112% (inactive). For the same molecule, the fold change in test [10] (setting [17]) is 0.835 (inactive) and 0.921 (inactive); in [10] (setting [18]) it was 0.937 and 0.744. The cell count in test [10] (setting [19]) was 7860 and 8160; in test [10] (setting [20]), 9410 and 8850. For the same molecule, the z-score is 0.117 (inactive) in test [11] (setting [21]), 0.179 in [11] (setting [22]) and -0.605 (inactive) in test [12].

Values taken from PubChem BioAssay.
